# Measured values: the supplement of paper PMC10849652
# The full data set covers some 8,800 targets. This sample favours those with a hit. About 0.5% of all pairs of compound and target were hits.
# Compound: Cc1sc2c(c1C)C(c1ccc(Cl)cc1)=N[C@@H](CC(=O)OC(C)(C)C)c1nnc(C)n1-2
# Assay: log2 fold change, soluble protein after heating vs DMSO (PISA); higher = thermal stabilisation; K562 lysate, 10 uM; active = over 0.2 and 3.5 SD of the protein, either way, in both replicates (recomputed)
# Procedure, shortened: (§1)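 K562 pellets were dounce-homogenised in PBS pH 7.4 with 1 mM MgCl2, and the crude extract at 1 mg/mL protein was treated with 10 μM compound for 30 min. Aliquots were heated for 3 min across 48°C-58°C, pooled, and brought to 0.5% NP-40 at 4°C; soluble protein was the supernatant after 21,000xg for 90 min. Soluble protein was quantified by TMTpro 16plex LC-MS/MS with channel sums equalised, and reported as log2 fold change in thermal stability against DMSO controls, with values from duplicates.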
# Sequence of UniProt P11142 (P11142 whole entry, looked up): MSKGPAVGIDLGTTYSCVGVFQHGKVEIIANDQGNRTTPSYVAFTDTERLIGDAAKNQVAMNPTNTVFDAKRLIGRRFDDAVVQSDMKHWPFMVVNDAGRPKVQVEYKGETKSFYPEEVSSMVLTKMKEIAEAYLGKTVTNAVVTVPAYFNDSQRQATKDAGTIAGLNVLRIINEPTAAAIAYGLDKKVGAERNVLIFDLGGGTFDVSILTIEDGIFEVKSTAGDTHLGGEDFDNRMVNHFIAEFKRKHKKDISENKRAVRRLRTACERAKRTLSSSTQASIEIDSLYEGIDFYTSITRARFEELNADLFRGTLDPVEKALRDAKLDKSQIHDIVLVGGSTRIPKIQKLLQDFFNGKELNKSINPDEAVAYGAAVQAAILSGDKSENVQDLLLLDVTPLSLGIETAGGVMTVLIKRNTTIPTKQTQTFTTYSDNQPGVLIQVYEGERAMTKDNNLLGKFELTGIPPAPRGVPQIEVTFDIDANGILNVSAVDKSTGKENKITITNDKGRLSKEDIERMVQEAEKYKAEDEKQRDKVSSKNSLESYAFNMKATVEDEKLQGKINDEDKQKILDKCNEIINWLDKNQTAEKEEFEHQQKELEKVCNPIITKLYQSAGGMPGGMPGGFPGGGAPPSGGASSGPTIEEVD
# Sequence of UniProt Q01628 (Q01628 whole entry, looked up): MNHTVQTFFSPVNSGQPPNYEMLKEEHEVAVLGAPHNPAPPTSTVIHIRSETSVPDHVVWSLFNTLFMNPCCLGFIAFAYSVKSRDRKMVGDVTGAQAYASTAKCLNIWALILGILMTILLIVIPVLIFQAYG
# Sequence of UniProt Q6NT76 (Q6NT76 whole entry, looked up): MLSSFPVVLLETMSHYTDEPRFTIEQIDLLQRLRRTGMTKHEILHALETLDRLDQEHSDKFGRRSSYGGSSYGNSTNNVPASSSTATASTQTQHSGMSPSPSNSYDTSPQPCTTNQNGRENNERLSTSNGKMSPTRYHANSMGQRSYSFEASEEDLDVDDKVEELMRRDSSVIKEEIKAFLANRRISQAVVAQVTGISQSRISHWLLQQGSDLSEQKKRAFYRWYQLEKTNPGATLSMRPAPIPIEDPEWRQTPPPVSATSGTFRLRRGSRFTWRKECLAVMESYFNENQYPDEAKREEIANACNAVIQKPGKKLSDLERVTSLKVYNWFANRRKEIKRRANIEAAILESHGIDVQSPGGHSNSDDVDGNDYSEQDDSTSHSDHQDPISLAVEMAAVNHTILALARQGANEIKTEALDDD
# Sequence of UniProt Q9NSE4 (Q9NSE4 whole entry, looked up): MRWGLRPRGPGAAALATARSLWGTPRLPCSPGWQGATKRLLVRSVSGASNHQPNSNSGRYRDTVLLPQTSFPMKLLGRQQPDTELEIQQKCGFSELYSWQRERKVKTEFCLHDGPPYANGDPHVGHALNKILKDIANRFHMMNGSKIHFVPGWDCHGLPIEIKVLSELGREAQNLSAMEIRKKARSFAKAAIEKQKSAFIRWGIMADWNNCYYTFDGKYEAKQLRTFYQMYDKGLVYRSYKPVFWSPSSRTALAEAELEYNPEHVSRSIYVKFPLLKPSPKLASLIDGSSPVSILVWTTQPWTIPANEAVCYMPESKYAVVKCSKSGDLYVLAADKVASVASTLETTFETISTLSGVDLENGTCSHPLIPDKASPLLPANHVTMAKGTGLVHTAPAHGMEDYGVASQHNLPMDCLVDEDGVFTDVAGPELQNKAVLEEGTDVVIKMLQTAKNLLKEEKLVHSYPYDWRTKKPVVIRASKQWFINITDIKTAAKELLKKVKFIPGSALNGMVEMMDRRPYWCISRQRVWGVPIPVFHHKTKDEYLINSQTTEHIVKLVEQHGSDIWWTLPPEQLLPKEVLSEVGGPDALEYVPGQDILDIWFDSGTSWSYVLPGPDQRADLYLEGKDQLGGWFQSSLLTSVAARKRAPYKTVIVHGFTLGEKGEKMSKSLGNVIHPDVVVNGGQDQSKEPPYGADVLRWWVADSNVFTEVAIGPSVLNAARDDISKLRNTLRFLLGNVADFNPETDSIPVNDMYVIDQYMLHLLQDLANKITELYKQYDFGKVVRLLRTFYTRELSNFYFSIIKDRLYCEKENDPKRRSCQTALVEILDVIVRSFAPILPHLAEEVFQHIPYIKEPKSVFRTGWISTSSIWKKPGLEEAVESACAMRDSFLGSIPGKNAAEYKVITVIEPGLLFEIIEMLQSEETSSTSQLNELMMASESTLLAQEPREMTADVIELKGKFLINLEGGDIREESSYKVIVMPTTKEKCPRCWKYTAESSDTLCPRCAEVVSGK
# Sequence of UniProt Q9P2X3 (Q9P2X3 whole entry, looked up): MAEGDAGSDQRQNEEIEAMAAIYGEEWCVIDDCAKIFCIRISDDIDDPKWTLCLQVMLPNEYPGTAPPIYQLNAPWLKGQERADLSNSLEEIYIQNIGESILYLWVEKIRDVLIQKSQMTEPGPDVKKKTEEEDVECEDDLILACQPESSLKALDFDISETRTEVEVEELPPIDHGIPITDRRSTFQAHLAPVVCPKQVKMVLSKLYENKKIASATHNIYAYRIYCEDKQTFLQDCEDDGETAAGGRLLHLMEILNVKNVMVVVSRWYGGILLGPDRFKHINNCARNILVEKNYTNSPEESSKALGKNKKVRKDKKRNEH
# Sequence of UniProt Q6P9B9 (Q6P9B9 whole entry, looked up): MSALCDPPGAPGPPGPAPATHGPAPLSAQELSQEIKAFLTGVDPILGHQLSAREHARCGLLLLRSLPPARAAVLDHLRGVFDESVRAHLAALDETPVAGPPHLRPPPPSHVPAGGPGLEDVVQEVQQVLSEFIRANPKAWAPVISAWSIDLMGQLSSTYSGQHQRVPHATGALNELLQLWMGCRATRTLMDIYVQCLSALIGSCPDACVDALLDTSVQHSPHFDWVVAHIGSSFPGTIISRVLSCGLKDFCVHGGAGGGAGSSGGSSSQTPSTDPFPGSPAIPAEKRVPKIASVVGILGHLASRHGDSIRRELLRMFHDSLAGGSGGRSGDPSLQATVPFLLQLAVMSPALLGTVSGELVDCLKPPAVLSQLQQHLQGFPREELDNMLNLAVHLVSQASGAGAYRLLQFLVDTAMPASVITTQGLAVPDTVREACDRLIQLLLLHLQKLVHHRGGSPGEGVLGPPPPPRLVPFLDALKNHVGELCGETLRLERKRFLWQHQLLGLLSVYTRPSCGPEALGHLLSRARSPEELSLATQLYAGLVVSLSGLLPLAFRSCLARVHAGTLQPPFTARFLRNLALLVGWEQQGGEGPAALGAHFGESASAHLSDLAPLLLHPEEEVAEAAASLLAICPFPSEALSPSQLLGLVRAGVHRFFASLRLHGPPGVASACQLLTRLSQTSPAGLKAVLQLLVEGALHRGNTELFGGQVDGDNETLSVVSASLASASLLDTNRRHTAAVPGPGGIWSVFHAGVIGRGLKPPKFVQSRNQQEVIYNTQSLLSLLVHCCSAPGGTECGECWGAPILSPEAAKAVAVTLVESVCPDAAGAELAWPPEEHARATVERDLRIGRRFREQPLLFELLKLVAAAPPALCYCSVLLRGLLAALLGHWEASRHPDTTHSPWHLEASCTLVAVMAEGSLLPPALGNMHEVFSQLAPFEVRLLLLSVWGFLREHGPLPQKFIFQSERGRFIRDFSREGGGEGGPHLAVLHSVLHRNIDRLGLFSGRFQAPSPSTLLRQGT
# Sequence of UniProt Q9BT25 (Q9BT25 whole entry, looked up): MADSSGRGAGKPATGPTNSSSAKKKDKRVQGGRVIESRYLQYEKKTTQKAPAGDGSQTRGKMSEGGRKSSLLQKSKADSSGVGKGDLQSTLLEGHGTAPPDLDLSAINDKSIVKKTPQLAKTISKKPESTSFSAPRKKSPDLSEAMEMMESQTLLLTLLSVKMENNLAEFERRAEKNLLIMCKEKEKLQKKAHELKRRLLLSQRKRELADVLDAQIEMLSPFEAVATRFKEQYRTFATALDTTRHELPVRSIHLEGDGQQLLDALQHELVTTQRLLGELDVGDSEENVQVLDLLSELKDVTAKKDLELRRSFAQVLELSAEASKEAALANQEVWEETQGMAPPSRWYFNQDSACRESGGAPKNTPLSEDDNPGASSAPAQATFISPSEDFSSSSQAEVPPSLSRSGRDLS
# Sequence of UniProt Q96AB3 (Q96AB3 whole entry, looked up): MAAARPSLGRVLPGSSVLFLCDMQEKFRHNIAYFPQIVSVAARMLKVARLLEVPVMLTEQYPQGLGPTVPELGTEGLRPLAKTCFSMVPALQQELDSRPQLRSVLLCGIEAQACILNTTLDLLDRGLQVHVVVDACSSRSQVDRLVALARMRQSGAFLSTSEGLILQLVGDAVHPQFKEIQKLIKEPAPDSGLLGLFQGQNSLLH
# Sequence of UniProt Q8IY47 (Q8IY47 whole entry, looked up): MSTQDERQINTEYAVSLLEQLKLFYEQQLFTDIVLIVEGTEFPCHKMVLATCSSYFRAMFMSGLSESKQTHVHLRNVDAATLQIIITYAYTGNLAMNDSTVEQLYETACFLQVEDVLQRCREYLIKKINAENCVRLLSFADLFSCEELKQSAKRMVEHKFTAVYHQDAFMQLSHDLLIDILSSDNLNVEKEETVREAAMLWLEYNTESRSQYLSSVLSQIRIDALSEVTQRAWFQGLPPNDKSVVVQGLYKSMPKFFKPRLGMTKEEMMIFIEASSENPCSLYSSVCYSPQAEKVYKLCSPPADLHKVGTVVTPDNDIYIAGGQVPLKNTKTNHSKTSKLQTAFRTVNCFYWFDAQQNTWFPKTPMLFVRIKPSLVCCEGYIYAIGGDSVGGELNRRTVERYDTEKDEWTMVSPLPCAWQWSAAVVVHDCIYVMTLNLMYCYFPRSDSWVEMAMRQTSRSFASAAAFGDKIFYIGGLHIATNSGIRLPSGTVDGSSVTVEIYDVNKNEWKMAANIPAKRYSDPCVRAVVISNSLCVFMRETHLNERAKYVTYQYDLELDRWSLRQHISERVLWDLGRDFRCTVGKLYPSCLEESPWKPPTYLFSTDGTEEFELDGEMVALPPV
# Sequence of UniProt P04792 (P04792 whole entry, looked up): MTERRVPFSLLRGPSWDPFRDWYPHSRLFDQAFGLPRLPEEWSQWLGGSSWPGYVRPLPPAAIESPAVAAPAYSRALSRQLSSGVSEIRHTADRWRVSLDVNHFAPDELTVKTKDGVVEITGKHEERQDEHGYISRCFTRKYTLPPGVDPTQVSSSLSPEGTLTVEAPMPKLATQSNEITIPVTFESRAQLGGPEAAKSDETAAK
row,Target,log2 fold change
1,KBTBD2 (UniProt Q8IY47),0.012 (inactive)
2,HNRNPUL1 (UniProt Q9BUJ2),-0.003 (inactive)
3,KDM1A (UniProt O60341),0.009 (inactive)
4,GOLGA6B (UniProt A6NDN3),-0.123 (inactive)
5,GOLPH3L (UniProt Q9H4A5),-0.009 (inactive)
6,GTPBP2 (UniProt Q9BX10),0.049 (inactive)
7,ISOC2 (UniProt Q96AB3),0.03 (inactive)
8,HAUS8 (UniProt Q9BT25),0.009 (inactive)
9,HAUS6 (UniProt Q7Z4H7),0.005 (inactive)
10,HADHB (UniProt P55084),0.167 (inactive)
11,INTS5 (UniProt Q6P9B9),0.015 (inactive)
12,IARS2 (UniProt Q9NSE4),0.028 (inactive)
13,HDHD5 (UniProt Q9BXW7),-0.05 (inactive)
14,HNRNPDL (UniProt O14979),0.048 (inactive)
15,HMBOX1 isoform 5 (UniProt Q6NT76),0.027 (inactive)
16,GNE isoform 2 (UniProt Q9Y223),0.007 (inactive)
17,HERC2 (UniProt O95714),0.018 (inactive)

row,Target,log2 fold change
1,IFITM3 (UniProt Q01628),-0.088 (inactive)
2,HNRNPM (UniProt M0QZM1),0.152 (inactive)
3,HELQ (UniProt Q8TDG4),-0.004 (inactive)
4,"HDLBP, A0A024R4E5",-0.018 (inactive)
5,IGF2BP3 (UniProt O00425),0.035 (inactive)
6,HAUS5 (UniProt O94927),-0.055 (inactive)
7,GIT1 (UniProt Q9Y2X7),0.093 (inactive)
8,HSPB1 (UniProt P04792),-0.017 (inactive)
9,IL18R1 (UniProt Q13478),-0.094 (inactive)
10,HNRNPUL2 (UniProt Q1KMD3),0.007 (inactive)
11,HSPA8 (UniProt P11142),-0.004 (inactive)
12,GTF2I (UniProt P78347),0.015 (inactive)
13,HMGB2 (UniProt P26583),0.036 (inactive)
14,IMPACT (UniProt Q9P2X3),-0.067 (inactive)
15,HLTF (UniProt Q14527),0.028 (inactive)
16,IARS (UniProt P41252),0.066 (inactive)

# Compound: c1ccc([C@@H]2C[C@H]2NC2CCNCC2)cc1
# Assay: as above
# Procedure, shortened: as §1
row,Target,log2 fold change
1,KBTBD2 (UniProt Q8IY47),-0.119 (inactive)
2,HNRNPUL1 (UniProt Q9BUJ2),-0.006 (inactive)
3,KDM1A (UniProt O60341),0.817 (active)
4,GOLGA6B (UniProt A6NDN3),0.012 (inactive)
5,GOLPH3L (UniProt Q9H4A5),0.021 (inactive)
6,GTPBP2 (UniProt Q9BX10),0.034 (inactive)
7,ISOC2 (UniProt Q96AB3),-0.031 (inactive)
8,HAUS8 (UniProt Q9BT25),0 (inactive)
9,HAUS6 (UniProt Q7Z4H7),0.041 (inactive)
10,HADHB (UniProt P55084),-0.048 (inactive)
11,INTS5 (UniProt Q6P9B9),0.127 (inactive)
12,IARS2 (UniProt Q9NSE4),0.119 (inactive)
13,HDHD5 (UniProt Q9BXW7),-0.012 (inactive)
14,HNRNPDL (UniProt O14979),-0.071 (inactive)
15,HMBOX1 isoform 5 (UniProt Q6NT76),-0.114 (inactive)
16,GNE isoform 2 (UniProt Q9Y223),0.06 (inactive)

row,Target,log2 fold change
1,HERC2 (UniProt O95714),-0.037 (inactive)
2,IFITM3 (UniProt Q01628),0.026 (inactive)
3,HELQ (UniProt Q8TDG4),-0.074 (inactive)
4,"HDLBP, A0A024R4E5",0.008 (inactive)
5,IGF2BP3 (UniProt O00425),-0.002 (inactive)
6,HAUS5 (UniProt O94927),0.089 (inactive)
7,GIT1 (UniProt Q9Y2X7),0.073 (inactive)
8,HSPB1 (UniProt P04792),0.028 (inactive)
9,IL18R1 (UniProt Q13478),0.052 (inactive)
10,HNRNPUL2 (UniProt Q1KMD3),0.032 (inactive)
11,HSPA8 (UniProt P11142),0.006 (inactive)
12,GTF2I (UniProt P78347),0.061 (inactive)
13,HMGB2 (UniProt P26583),0.161 (inactive)
14,IMPACT (UniProt Q9P2X3),-0.13 (inactive)
15,HLTF (UniProt Q14527),0.011 (inactive)
16,IARS (UniProt P41252),0.047 (inactive)
